This is an account of results in PubChem BioAssay (NCATS).

The structures appear in SMILES notation. Inconclusive results are not listed. Unmarked numbers belong to inactive results. Activity calls are given as the source filed them. Calls follow the shape of the dose curve; as a rule, active = well fitted inhibition curve with a large enough effect in the signal ratio, with a control signal flat (not every such curve was filed as active); inconclusive = small, poorly fitted or top-dose-only effect, or effect the other way, or a change in a side signal; inactive = no such curve, though single readings can be large or run the other way; the % refers to the signal ratio.

Chain of Peroxisome proliferator-activated receptor delta (Homo sapiens) (Q03181 whole entry, looked up): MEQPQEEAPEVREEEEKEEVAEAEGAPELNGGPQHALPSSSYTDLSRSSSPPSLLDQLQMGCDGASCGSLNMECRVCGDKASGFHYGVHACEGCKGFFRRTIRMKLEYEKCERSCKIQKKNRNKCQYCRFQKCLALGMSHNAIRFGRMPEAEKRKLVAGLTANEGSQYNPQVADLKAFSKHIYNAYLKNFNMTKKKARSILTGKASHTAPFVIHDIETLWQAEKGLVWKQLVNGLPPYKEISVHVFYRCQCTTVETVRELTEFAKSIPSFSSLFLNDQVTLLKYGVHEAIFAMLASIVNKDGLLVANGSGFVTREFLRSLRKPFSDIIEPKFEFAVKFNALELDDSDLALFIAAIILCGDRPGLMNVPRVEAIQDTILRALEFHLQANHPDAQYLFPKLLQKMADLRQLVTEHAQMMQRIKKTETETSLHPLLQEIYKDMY

The assay concerns the target Peroxisome proliferator-activated receptor delta (Homo sapiens) (UniProt Q03181). Kind of assay: qHTS assay for small molecule antagonists of peroxisome proliferator-activated receptor delta signaling (AID 588535). Particulars: HEK293T PPARd-UAS-bla, beta-lactamase FRET ratio, 18 h; series mostly up to 76.7 µM; activity change, negative = inhibition: at the top concentration. The source says: NIH Chemical Genomics Center [NCGC] U.S. Environmental Protection Agency [EPA] National Institutes of Environmental Health Sciences [NIEHS] National Toxicology Program [NTP] NCGC Assay Overview The Peroxisome proliferator-activated receptors (PPARs) are lipid-activated transcription factors of the nuclear receptor superfamily with three distinct subtypes namely PPAR alpha, PPAR delta (also called PPAR beta) and PPAR gamma. All these subtypes heterodimerizes with Retinoid X receptor (RXR) and have different physiological functions. […] This role of PPAR delta implicates the potential use of its ligands in the treatment of metabolic disorders.
NCGC Assay Protocol Summary Using a beta-lactamase reporter-gene under control Peroxisome Proliferator-Activated Receptor delta (PPAR-delta) response element, a cell-based assay [GeneBLAzer (PPAR-delta-UAS-bla assay developed by Invitrogen] was used to measure PPAR-delta ligands signaling. GeneBLAzer PPAR-delta-UAS-bla HEK293T cells were used with assay medium containing 2% charcoal/dextran FBS. The assay was performed in clear bottom black Greiner 1536-well plates. Library compounds were measured for their ability to inhibit the reporter gene activity. Compounds were screened in a titration series in 1536-well format. The fluorescence intensity (405 nm excitation, 460/530 nm emission) was measured using an EnVision plate reader. […] Concentration-response titration points for each compound were fitted to the Hill equation yielding concentrations of half-maximal inhibition (IC50) and maximal response (efficacy) values. qHTS protocol for PPAR-delta beta-lactamase assay in antagonist mode [Step] [Parameter] [Value] [Description] 1. Reagent; 5 uL; 4000 cells/well 2. Incubation; 37 C for 5 hrs 3. Compounds; 23 nL; 0.59 nM to 92 uM 4. […] Incubation; 37 C for 18 hrs 7. Detection reagent; 1 uL of CCF4-dye 8. Incubation; RT for 2 hrs 9. Detection; Fluorescence; Envision plate reader
For the compound `Nc1c(Br)cc([N+](=O)[O-])cc1[N+](=O)[O-]`, the “activity change, negative = inhibition” value is 10.8%. Turning to `Nc1ccc([N+](=O)[O-])cc1N`, the “activity change, negative = inhibition” value was 13.5%.

As for `Cc1ccc(N)cc1C`, the “activity change, negative = inhibition” value was -12.1%. On to `CN(C)C(=O)Cl`, for which the “activity change, negative = inhibition” value was -33.9%. With `CC(C)CC(C)N` (stereo not given), the “activity change, negative = inhibition” value is -13%. For `Cl/C=C/Cl`, the “activity change, negative = inhibition” value is -17.2%. Still for that read-out and setting: for `O=[N+]([O-])c1cc(Cl)c(Cl)cc1Cl` the value was 2.29%.

On to `C=CC(=O)OCC(CC)CCCC` (stereo not given), for which the result was inactive. With `ClCC(Cl)CCl`, the “activity change, negative = inhibition” value was 5.33%. Take `Clc1cccc(Cl)c1`: the “activity change, negative = inhibition” value was 0.127%. On the same count and under the same terms, then `CCOC(=O)CBr`, with -15.3%; and `CCSC(=O)N1CCCCCC1`, with -1.76%; and `C=CCO`, with 3.72%.

Consider `N#CCc1ccccc1`, for which the “activity change, negative = inhibition” value is -11.6%. On the same count and under the same terms, for `CCCCOC(=O)c1ccccc1N` the value was -34.5%. Still for that read-out and setting: then `COC(C)(C)C`, with -23.1%. Regarding `CNC(=O)O/N=C/C(C)(C)S(C)=O` (stereo not given), the result was inactive.

Regarding `N#CC(Br)Br`, the “activity change, negative = inhibition” value is -21.5%. On the same count and under the same terms, then `ClC=CCl`, with -2.45%. Still for that read-out and setting: for `O=[N+]([O-])c1ccccc1CCl` the value was -5.49%; for `N#CCCC#N`, -2.04%.

For the compound `Cc1ccc2c(C)cccc2c1`, the “activity change, negative = inhibition” value is 5.24%. Still for that read-out and setting: for `Oc1c(Cl)c(Cl)cc(Cl)c1Cl` the value was -26.2%. For `Cc1ccc(OP(=O)(Oc2ccc(C)cc2)Oc2ccc(C)cc2)cc1`, the outcome was inactive. As for `C[N+](=O)[O-]`, the “activity change, negative = inhibition” value is -7.42%. Still for that read-out and setting: then `O=C(O)CBr`, with -16.8%. Take `Cc1cc(-c2cc(C)c(N)c(C)c2)cc(C)c1N`: the “activity change, negative = inhibition” value was -6.14%.

For `C=C(C)CCl`, the “activity change, negative = inhibition” value is -23.9%. The same measure, in the same setting: then `CC(C#N)CCC#N` (stereo not given), with 6.87%; and `CN=C=O`, with -0.0498%.

In the case of `CC1CC(=O)O1` (stereo not given), the “activity change, negative = inhibition” value is -0.0545%. Still for that read-out and setting: for `C=C(Cl)CSC(=S)N(CC)CC` the value was -14%; for `C=CC(=O)OCCN(C)C`, -2.27%; for `C=CC(=O)OCCO`, -6.15%. For the compound `O=S(=O)(O)F`, the “activity change, negative = inhibition” value was -1.17%. For `O=S(=O)(Cl)c1ccccc1`, the result was inactive. For `c1ccc2c(c1)CCNC2`, the “activity change, negative = inhibition” value was -9.67%. On the same count and under the same terms, then `COC(=O)c1ccccc1N`, with -30.1%. For `c1ccc(N=NNc2ccccc2)cc1`, the result was inactive. Turning to `Nc1ncc([N+](=O)[O-])s1`, the “activity change, negative = inhibition” value was 14.1%.
